# Tested on: Madurella mycetomatis MM55
# Experiment: growth relative to untreated control; higher = less inhibition, active = 20 or less
# Settings: 25 µM
# Method: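 Hyphal fragments of M. mycetomatis MM55 or F. senegalensis CBS197.79 in RPMI 1640/MOPS were exposed to each MMV COVID Box or Global Health Priority Box compound at 100 or 25 µM for 7 days at 37 °C. Viability was read with MTS (490 nm, M. mycetomatis) or resazurin (600 nm, F. senegalensis), background-corrected with a medium-only control and expressed as % growth relative to the untreated growth control. Inhibition of more than 80% was taken as growth inhibition.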
row,Structure (SMILES),growth
1,OCCN1CCN(CCCN2c3ccccc3Sc3ccc(C(F)(F)F)cc32)CC1,3.76% (active)
2,CCC(C)(C)n1nnnc1C(c1cc2ccc(C)cc2[nH]c1=O)N1CCN(c2ccccc2)CC1 (stereo not given),76.6% (inactive)
3,Cc1nc(NC2(c3ccc(C#N)cc3)CC2)nc(NCC2COC2)c1C,87.8% (inactive)
4,CCCCC(=O)N(Cc1ccc(-c2ccccc2-c2nn[nH]n2)cc1)[C@H](C(=O)O)C(C)C,82.1% (inactive)
5,O=C(NCCN1CCCCC1)c1cncc(-c2ccc(Cl)c(Cl)c2)c1,52.1% (inactive)
6,COc1ccc(-n2nc(C)c3c2NC(=O)CC3c2ccccc2OCc2ccc(F)cc2)cc1 (stereo not given),41.5% (inactive)
7,COc1cc(N2CCN(C)CC2)ccc1Nc1nccc(-c2cn(C)c3cnccc23)n1,36.2% (inactive)
8,CCOc1ccccc1NC(=O)Cn1c(=O)n(Cc2ccccc2)c(=O)c2c(C)c(C(=O)N(C)C)sc21,104% (inactive)
9,CN(C)CCNC(=O)c1ccc(Nc2nccc(-c3ccc(Cl)c(Cl)c3)n2)cc1,5.83% (active)
10,CN(C)CCCN1c2ccccc2CCc2ccc(Cl)cc21,38.1% (inactive)
11,CC[C@H](C)[C@H]1O[C@]2(CC[C@@H]1C)C[C@@H]1C[C@@H](C/C=C(\C)[C@@H](O[C@H]3C[C@H](OC)[C@@H](O[C@H]4C[C@H](OC)[C@@H](O)[C@H](C)O4)[C@H](C)O3)[C@@H](C)/C=C/C=C3\CO[C@@H]4[C@H](O)C(C)=C[C@@H](C(=O)O1)[C@]34O)O2,73.2% (inactive)
12,CN(C)C(=O)COC(=O)Cc1ccc(OC(=O)c2ccc(NC(=N)N)cc2)cc1,77.6% (inactive)
13,Cn1nc(C(=O)Nc2ccc(F)c(Cl)c2)c2c1-c1ccccc1S(=O)(=O)C2,86.8% (inactive)
14,C[C@H](/N=C(\N)c1cc2c(F)cc(F)cc2[nH]1)c1ccccc1,35% (inactive)
15,COc1cc2c3cc1Oc1c(OC)c(OC)cc4c1[C@@H](Cc1ccc(O)c(c1)Oc1ccc(cc1)C[C@@H]3N(C)CC2)N(C)CC4,88.9% (inactive)
16,CC(C)CC(NCCc1ccccc1O)c1ccccn1 (stereo not given),41.8% (inactive)
17,O[C@@H](CNC[C@H](O)[C@H]1CCc2cc(F)ccc2O1)[C@@H]1CCc2cc(F)ccc2O1,5.79% (active)
18,CCSc1ccc2c(c1)N(CCCN1CCN(C)CC1)c1ccccc1S2,3.68% (active)
19,CN(c1ncc2nc(Nc3cc(Cl)cc(C(F)(F)F)c3)n(C3CCNCC3)c2n1)C1CC1,54.8% (inactive)
20,CCC(C)n1ncn(-c2ccc(N3CCN(c4ccc(OCC5COC(Cn6cncn6)(c6ccc(Cl)cc6Cl)O5)cc4)CC3)cc2)c1=O (stereo not given),5.47% (active)

# Same assay, conditions: 100 µM
row,Structure (SMILES),growth
1,OCCN1CCN(CCCN2c3ccccc3Sc3ccc(C(F)(F)F)cc32)CC1,3.71% (active)
2,CCC(C)(C)n1nnnc1C(c1cc2ccc(C)cc2[nH]c1=O)N1CCN(c2ccccc2)CC1 (stereo not given),91.7% (inactive)
3,Cc1nc(NC2(c3ccc(C#N)cc3)CC2)nc(NCC2COC2)c1C,22.3% (inactive)
4,CCCCC(=O)N(Cc1ccc(-c2ccccc2-c2nn[nH]n2)cc1)[C@H](C(=O)O)C(C)C,83.4% (inactive)
5,O=C(NCCN1CCCCC1)c1cncc(-c2ccc(Cl)c(Cl)c2)c1,5.8% (active)
6,COc1ccc(-n2nc(C)c3c2NC(=O)CC3c2ccccc2OCc2ccc(F)cc2)cc1 (stereo not given),52.4% (inactive)
7,COc1cc(N2CCN(C)CC2)ccc1Nc1nccc(-c2cn(C)c3cnccc23)n1,4.78% (active)
8,CCOc1ccccc1NC(=O)Cn1c(=O)n(Cc2ccccc2)c(=O)c2c(C)c(C(=O)N(C)C)sc21,109% (inactive)
9,CN(C)CCNC(=O)c1ccc(Nc2nccc(-c3ccc(Cl)c(Cl)c3)n2)cc1,4.93% (active)
10,CN(C)CCCN1c2ccccc2CCc2ccc(Cl)cc21,3.39% (active)
11,CC[C@H](C)[C@H]1O[C@]2(CC[C@@H]1C)C[C@@H]1C[C@@H](C/C=C(\C)[C@@H](O[C@H]3C[C@H](OC)[C@@H](O[C@H]4C[C@H](OC)[C@@H](O)[C@H](C)O4)[C@H](C)O3)[C@@H](C)/C=C/C=C3\CO[C@@H]4[C@H](O)C(C)=C[C@@H](C(=O)O1)[C@]34O)O2,83.5% (inactive)
12,CN(C)C(=O)COC(=O)Cc1ccc(OC(=O)c2ccc(NC(=N)N)cc2)cc1,93.2% (inactive)
13,Cn1nc(C(=O)Nc2ccc(F)c(Cl)c2)c2c1-c1ccccc1S(=O)(=O)C2,104% (inactive)
14,C[C@H](/N=C(\N)c1cc2c(F)cc(F)cc2[nH]1)c1ccccc1,5.98% (active)
15,COc1cc2c3cc1Oc1c(OC)c(OC)cc4c1[C@@H](Cc1ccc(O)c(c1)Oc1ccc(cc1)C[C@@H]3N(C)CC2)N(C)CC4,5.99% (active)
16,CC(C)CC(NCCc1ccccc1O)c1ccccn1 (stereo not given),41.6% (inactive)
17,O[C@@H](CNC[C@H](O)[C@H]1CCc2cc(F)ccc2O1)[C@@H]1CCc2cc(F)ccc2O1,3.82% (active)
18,CCSc1ccc2c(c1)N(CCCN1CCN(C)CC1)c1ccccc1S2,3.76% (active)
19,CN(c1ncc2nc(Nc3cc(Cl)cc(C(F)(F)F)c3)n(C3CCNCC3)c2n1)C1CC1,5.99% (active)
20,CCC(C)n1ncn(-c2ccc(N3CCN(c4ccc(OCC5COC(Cn6cncn6)(c6ccc(Cl)cc6Cl)O5)cc4)CC3)cc2)c1=O (stereo not given),4.46% (active)

# From the supplement of paper PMC11172423
